High-throughput results from PubChem BioAssay.
Lmaj promast: Leishmania major promastigote growth inhibition, primary screen; Leishmania major promastigotes, resazurin fluorescence viability; inhibition, % at 10 µM; actives 9% (n = 200,000); AID 1063, 2008; in the data active means inhibition above about 50%;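 further: promastigotes grown with compound for 44 hours at 28 °C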
HCT116 bCat-KO: primary screen for growth suppressors in beta-catenin knockout HCT116 cells (colon tumor, human); AID 818, 2007; actives 1.5% (n = 140,000); HCT116 beta-catenin knockout viability, CellTiter-Glo, 60 h; active compounds read low; viability, % at 10 µM;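 active means viability at or under a set limit, the compound median less 4 SD, cut at about 6% in these data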;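 further: 0% = Hyamine 1622 control at 20 µM and 100% = untreated cell control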
HCT116 PTEN-null: growth suppression of PTEN-null HCT116, primary screen, cell-based, CellTiter-Glo; actives 1.2% (n = 140,000); viability, % at 10 µM; HCT116 PTEN-null viability, 60 h; active compounds read low;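 active means viability at or below a set limit, 4 SD under the median of all tested compounds, cut at about 3.7% in these data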;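 further: PTEN knockout HCT116 line with beta catenin targeted HCT116 as companion control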
Insulin prom inh: inhibitors of insulin promoter-driven GFP, primary screen, imaging, TRM-6 cells (human fetal islet line), eGFP reporter, cell count; reporter expression induced with tamoxifen; inhibition, % at 2 µM; actives 0.9% (n = 130,000); AID 1273, 2008;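 active means inhibition above the mean plus 3 SD, with well images judged a real hit on visual review, cut at about 60% in these data, passing the limit was not always enough; inconclusive means inhibition over the cutoff but images rejected on review; inactive means inhibition not above the cutoff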
Autophagy HCS: autophagy modulators in MEF cells, primary screen, imaging, high-content, MEF GFP-LC3; MEF GFP-LC3 puncta imaging; test concentration mostly 10 µM; calls only at 10 µM (by protocol); actives 0.98% (n = 190,000); AID 463193, 2010;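 active means percentage of spot-positive cells more than 3 SD above its plate mean, without a fluorescence outlier flag or 80% toxicity; inconclusive means no clear call, values can overlap the other calls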;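 further: spot-positive cell cutoff set from DMSO-treated cells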
Ins promoter up: insulin promoter activators in MIN6 cells, imaging, high-content screening, mouse beta cells; z-score at 5 µM; actives 0.3% (n = 190,000); AID 1625, 2009; MIN6 insulin promoter-GFP reporter; active compounds read high;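 active means z-score above 3 at 5 µM with at least 500 cells counted in the well; inconclusive means wells under 500 cells, flagged as cytotoxic or low count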
An asterisk follows results filed as active; i = inactive; ? = inconclusive; nt = no result shown; + = active, no number; ! = not confirmed by another sample. Most compounds without a hit are left out; they make up all but 9.6% or so of the library.

SMILES	Lmaj promast	HCT116 bCat-KO	HCT116 PTEN-null	Insulin prom inh	Autophagy HCS	Ins promoter up
O=C(COC(=O)CC1c2ccccc2CCN1S(=O)(=O)c1ccc(F)cc1)Nc1ccccc1 (configuration not stated)	3.7	84.1	95.3	-14.7	i	-0.16
Cc1cccc(NC(=O)CSc2nc3ccc(NC(=O)CSc4nnnn4-c4ccccc4)cc3s2)c1C	-1.1	2.3*	3.9	19.2	i	-0.19
COc1ccc(S(=O)(=O)N2CCCCC2)cc1NC(=O)CSc1nccn1C	98.8*	nt	nt	nt	i	0.73
CCOCCOC(=O)COc1ccc(N2C(=O)c3ccccc3C2=O)cc1	-8.0	112.8	105.8	-19.2	i	0.01
COc1ccc(C2CC(=O)C3=C(C2)Nc2ncnn2C3c2ccccc2C)c(OC)c1 (configuration not stated)	100.3*	92.1	86.4	-21.9	i	0.71
COC(=O)[C@@]1(Cc2ccc(OC)cc2)[C@H]2c3cc(C(=O)N4CCCC4)n(CCO)c3C[C@H]2CN1C(=O)c1ccccc1	-0.1	75.2	78.4	36.4	i	0.24
Cc1nc([N+](=O)[O-])c(Br)n1CC(=O)c1ccc(Cl)cc1	99.1*	47.4	40.8	68.8*	i	0
COCc1ccc(CN2CCCC(CO)(Cc3ccccc3C)C2)o1 (configuration not stated)	14.4	nt	nt	-12.5	i	0.66
Cc1nc(NCCCN2CCOCC2)c2oc3ccccc3c2n1	97.4*	88.2	91.8	55.6	i	nt
CC1CCCN(CCOCCOc2ccc(Cl)cc2Br)C1 (configuration not stated)	98.3*	5.3*	8.4	11.4	i	-2.14
COC(=O)c1c(NC(=O)c2nc3ccccc3s2)sc2c1CC(C)(C)NC2(C)C	87.3*	nt	nt	nt	i	?
O=C(/C=C/c1ccc(-c2ccc(F)cc2)o1)N1CCCC1	3.6	nt	nt	-8.6	i	-0.53
CCOc1ccc(C(Nc2cccnc2)c2cc(Cl)c3cccnc3c2O)cc1 (configuration not stated)	89.5*	nt	nt	nt	i	0.41
Cc1ccc(S(=O)(=O)N/N=C\c2ccc([N+](=O)[O-])o2)cc1	87.2*	65.8	75.1	-16.7	i	0
O=C(NCCc1ccccn1)c1cc(-c2ccccc2Cl)nc2ccccc12	3.5	88.7	79.5	nt	i	-0.36
CCOc1cc(/C=C2/NC(=O)NC2=O)cc([N+](=O)[O-])c1O	0.2	nt	nt	nt	i	0.44
Cc1[nH]c(=O)c(C#N)cc1-c1ccncc1	0.6	nt	nt	-20.0	i	-1.13
CC1=C(C(=O)Nc2ccccc2)C(c2ccncc2)C(C#N)=C(SCC(=O)NC(C)C)N1 (configuration not stated)	89.0*	103.9	97.8	?	i	0.37
CC(C)c1ccc(OCC(=O)NCc2ccco2)cc1	-4.0	92.2	103.8	66.7	i	nt
O=C(CCl)N1CCN2C(=O)c3ccccc3C12c1ccc(Cl)cc1 (configuration not stated)	100.4*	nt	nt	-11.6	i	-0.73
CC(C)CNC(=O)c1cccc(NC(=O)c2ccc(NC(=O)c3ccco3)cc2)c1	3.1	47.8	39.9	28.6	i	0.11
Cc1ccc(N=Cc2cccc(O)c2O)c(C)c1	9.8	1.9*	2.0*	nt	i	0.07
Cc1ccnc(NC(=O)c2ccc([N+](=O)[O-])o2)c1	99.0*	3.5*	4.2	33.3	i	0.59
COc1cc2c(cc1NC(=O)CSc1nc3cc(Cl)ccc3s1)oc1ccccc12	50.6*	11.7	9.9	44.7	i	-0.17
COc1ccc(C(=O)N/C(=C/c2cccs2)c2nc3ccccc3[nH]2)cc1OC	-4.9	80.4	70.7	-12.5	i	nt
SMILES	Lmaj promast	HCT116 bCat-KO	HCT116 PTEN-null	Insulin prom inh	Autophagy HCS	Ins promoter up
Cc1ccccc1/C=N/Nc1nc2ccccc2c(=O)n1O	nt	nt	nt	nt	nt	-0.33
COC(=O)COc1cccc(NC(=O)c2cccs2)c1	60.6*	96.9	95.8	31.6	i	0.73
OCCC1CN(Cc2ccsc2)CCN1C1CCCC1 (configuration not stated)	6.0	nt	nt	nt	i	0.9
Cc1ccc([C@H]2C(C#N)=C(N)Oc3cc(C)oc(=O)c32)o1	100.0*	nt	nt	nt	i	0.19
CCOc1ccc(/C(CC)=N/NC(=O)C2(C)CC2(Br)Br)cc1 (configuration not stated)	58.0*	83.0	79.3	33.3	i	0.33
O=C(COC(=O)CNS(=O)(=O)c1ccc(F)c(F)c1F)Nc1ccc(OC(F)F)cc1	81.7*	90.2	100.6	24.7	i	-0.23
COc1ccc(CCC(=O)N2CCN(C3CCCCC3)CC2)cc1	56.0*	92.9	88.0	-107.7	i	-0.06
CCC(=O)Nc1cc(OC)c(NC(=O)c2ccccc2)cc1OC	77.0*	101.8	102.2	0.0	i	0.11
O=C(NCc1cccs1)c1ccc2ccccc2n1	-10.4	nt	nt	-27.3	i	-0.2
Cc1nc(NC(=O)C23CC4CC(CC(C4)C2)C3)sc1Cc1ccc2c(c1)OCO2	21.2	63.1	56.4	nt	i	-0.54
CC(C)(C)c1ccc(-n2nc(C(N)=O)c(O)cc2=O)cc1	3.5	nt	nt	-29.4	i	0
CCCOc1cc(C)c(S(=O)(=O)N2CCN(C)CC2)cc1C	23.6	91.1	98.3	-15.2	i	0.23
COc1ccc(C(=O)N(C)c2c(C)n(C)n(-c3ccccc3)c2=O)cc1OC	-6.5	nt	nt	0.0	+	0.2
COc1cc2[nH]c(=O)c(C(=O)NCCCN3CCCCC3)c(O)c2cc1OC	93.7*	84.5	81.5	44.8	i	0.24
CCOC(=O)c1nnn(CC(=O)Nc2cccc(OC)c2)c1C(=O)OCC	-0.6	110.0	106.7	33.3	i	0.67
CCOC(=O)c1ccc(NC(=S)N(CCN(C)C)Cc2cccs2)cc1	18.1	nt	nt	nt	i	-1.15
CN(C)CCCCCCCCCCC(=O)/C=N/O	99.4*	nt	nt	-46.7	i	nt
OCCN(CCO)CC(O)COCCC12CC3CC(CC(C3)C1)C2 (configuration not stated)	71.1*	84.6	86.6	34.5	i	1.83
COc1ccc(C(=O)Nc2cccc(-c3cc4ccccc4oc3=O)c2)cc1[N+](=O)[O-]	29.4	36.9	43.6	nt	i	0.96
CN(c1ccccc1)c1nc(N)c([N+](=O)[O-])c(N2CCCCC2)n1	nt	nt	nt	nt	nt	-1.12
CSc1ccc(CN2CCC(CO)(Cc3ccc(Cl)cc3)CC2)cc1	87.0*	nt	nt	nt	+	nt
Cc1ccc(OCCCn2ccnc2)cc1C	99.6*	100.1	104.4	13.0	i	1.33
OCCC1CN(Cc2cccn2-c2nccs2)CCN1C1CCCCC1 (configuration not stated)	-0.4	nt	nt	nt	i	-0.54
Cc1ccc(NC(=O)/C(C#N)=C/c2cc(C)n(-c3ccc(N4CCOCC4)c([N+](=O)[O-])c3)c2C)c(C)c1	-4.6	75.6	71.7	35.5	i	-1
